# Data: PubChem BioAssay (NCI)
# The panel holds about 83,000 compounds, 20% with a hit somewhere; the sample as a whole holds those more often.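 Treatment: one concentration, 48 hours, 96-well format. Scoring: percent growth, with anything below 10 considered active.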 The source made the active and inactive calls.
# Tested on: SR leukemia
# Test: NCI-60 one-dose screen, 48 h (100 = growth as untreated, 0 = no growth, -100 = all killed)
# Conditions: 10 µM unless noted
# Procedure: Growth inhibition of the SR human tumor cell line is measured as a screen for anti-cancer activity. Cells are grown in 96 well plates and exposed to the test compound for 48 hours. Compounds are tested at a single concentration, which is 10^-5 M for most compounds. The reported endpoint is percent growth (GI% or GIPRCNT), where numbers from 0 - 100% represent growth inhibition, and numbers from -100% - 0 represent cell death. For example, a value of 40 represents 60% growth inhibition. A value of 0 means no net growth occurred over the course of the experiment. A value of -40 indicates 40% of cells at the beginning of the experiment died by the end of the experiment. A value of -100 means all cells are dead at the end of the experiment.
# NCI-60 Human Tumor Cell Lines Screen was performed using the standard one-dose NCI protocol, which is described in more detail at https://dtp.cancer.gov/discovery_development/nci-60/default.htm.
# Compounds with GIPRCNT values below 10 were considered active. Activity score was based on GIPRCNT using the following formula: […]
# Score is 0 for GIPRCNT values of 100 or above, 50 for GIPRCNT values of 0, and 100 for GIPRCNT values of -100.
row,SMILES,growth
1,Cc1cc2c(C(C)C)c(O)c(O)c(C=NCc3ccoc3)c2c(O)c1-c1c(C)cc2c(C(C)C)c(O)c(O)c(C=NCc3ccco3)c2c1O,13.9% (inactive)
2,CCN(CC)c1ccc2cc(C(Nc3ccc(C)cc3)c3nnnn3C(C)(C)C)c(=O)oc2c1 (stereo not given),94.5% (inactive)
3,O=C(O)c1ccccc1C(F)(F)F,92.4% (inactive)
4,O=C(O)c1cccc(CN2CCN(c3cc4c(cc3F)c(=O)c(C(=O)O)cn4C3CC3)CC2)c1O,87.5% (inactive)
5,CO[C@H]1CC[C@@]2(C)C(=CC[C@H]3[C@@H]4C[C@H](O)C[C@@]4(C)CC[C@@H]32)C1,14.1% (inactive)
6,O=C(Nc1cccc(F)c1)c1cc(=O)[nH]c2cc(Br)ccc12,21.8% (inactive)
7,Oc1ccc(N=Nc2nccs2)c(O)c1,8.21% (active)
8,COc1c(C(C)=O)c(OCCCCOc2c(C(C)=O)c(OC)c3ccoc3c2OC)c(OC)c2occc12,72.7% (inactive)
9,CCCCCC1CCCCN1C(=O)OCCCC (stereo not given),108% (inactive)
10,O=C(NCCCNC(=O)OCc1ccc2c(Br)cc(Br)c(O)c2n1)OCc1ccc2c(Br)cc(Br)c(O)c2n1,5.95% (active)
11,O=[N+]([O-])c1ccc(O)c(-c2nc3ccccc3s2)c1,84.5% (inactive)
12,CCc1ccc(-c2ccc(COc3ccc(CC4SC(=O)NC4=O)cc3)cc2)cc1 (stereo not given),45.9% (inactive)
13,Cc1ccc(-n2nc3n(/c2=N\C(=O)NS(=O)(=O)c2ccc(C)cc2)CCN3C2=NCCN2)cc1,135% (inactive)
14,COC(=O)c1c(C)[nH]c(/C=C2\N=C(c3ccc[nH]3)C=C2OC)c1C,4.93% (active)
15,COc1ccc(NC(=O)Nc2ccc(-c3cccnc3)cc2N2CCC(CO)CC2)cc1,95.2% (inactive)
16,CC1Cc2ccc(OCCN(C)C)cc2C1=O (stereo not given),101% (inactive)
17,COc1ccc(NC(=S)NNc2ccc(-c3ccc(OC)c(OC)c3)nn2)cc1,98.1% (inactive)
18,CCN(CC)c1ccc2cc(NC(=O)OCCNC(=O)CCNC(=O)[C@H](CC(C)C)NC(=O)C(C)(C)NC(=O)C(C)(C)NC(=O)[C@H](CC(C)C)NC(=O)CCNC(=O)C(C)(C)NC(=O)[C@H](CC(C)C)NC(=O)CCNC(=O)[C@@](C)(CC)NC(=O)[C@H](C)NC(=O)CCNC(=O)C(C)(C)NC(=O)[C@H](C)NC(=O)[C@@H]3CCCN3C(=O)[C@@](C)(CC)NC(=O)[C@H](Cc3ccccc3)NC(=O)C3CCCN3C(=O)C(C)(C)NC(=O)C3CCCN3C(=O)C(C)(C)NC(C)=O)c(=O)oc2c1 (stereo not given in full),-52.9% (active)
19,Cc1ncc(C(=O)Nc2ccc(CN3CCN(C)CC3)c(C(F)(F)F)c2)cc1C#Cc1c(N)ncc2ccc(C#N)cc12,16.1% (inactive)
20,CC1(C)S[C@@H]2[C@H](NC(=O)[C@H](C(=O)O)c3cccs3)C(=O)N2[C@H]1C(=O)O,102% (inactive)

row,SMILES,growth
1,C=C(C)[C@@H]1CC[C@]2(C(N)=O)CC[C@]3(C)[C@H](CC[C@@H]4[C@@]5(C)C/C(=C/c6cccnc6)[C@H](O)C(C)(C)[C@@H]5CC[C@]43C)[C@@H]12,12.8% [100 µM] (inactive)
2,CC1(C)CC[C@]2(C(=O)O)CC[C@]3(C)C(=CC[C@@H]4[C@@]5(C)C/C(=C/c6cccnc6)[C@H](O)C(C)(C)[C@@H]5CC[C@]43C)[C@@H]2C1,37.3% [100 µM] (inactive)
3,CCOc1ccc(S(=O)(=O)Nc2ccc3c(c2)N(S(=O)(=O)CC)CCC3)cc1,97.6% (inactive)
4,CC(=O)CC(=O)SC1=NCCS1,102% (inactive)
5,CC(=O)Nc1ccc2nc3ccc(NC(C)=O)cc3[n+](-c3ccccc3)c2c1,83.7% (inactive)
6,COc1ccc(-c2cc(-c3ccc(Cl)cc3)nc(NCCCCNc3ccnc4cc(Cl)ccc34)n2)cc1,9.44% (active)
7,c1ccc(-c2n[nH]c(-c3ccccn3)n2)nc1,127% (inactive)
8,C=C(C)[C@@H]1CC[C@]2(C)[C@H](C(=O)C=C3[C@@H]4C[C@](C)(C(=O)N5CCN(C)CC5)CC[C@]4(C)CC[C@]32C)[C@@]1(C)CCC#N,34.7% [100 µM] (inactive)
9,COc1cc(-c2cc(-c3ccc(Nc4ncnc5cc(Cl)ccc45)cc3)nc(N3CCCCC3)n2)cc(OC)c1OC,90.9% (inactive)
10,Cn1cc(-c2nnc(-c3cn(C)c4ncc(Br)cc34)s2)c2cc(Br)ccc21,100% (inactive)
11,COc1cc2c(c(Br)c1N)-c1cc(Br)c(N)cc1C2=O,47.2% (inactive)
12,CCOC(=O)c1nn(C2CCCCO2)c2ccc(NS(=O)(=O)c3ccc(C)cc3)cc12 (stereo not given),107% (inactive)
13,C=C(CC(=O)OC)C(C)=O,112% (inactive)
14,COc1ccc(-c2c(C)nn3c(NCCN4CCOCC4)cc(C)nc23)cc1OC,79.8% (inactive)
15,O=S(=O)(/N=c1/n(-c2ccccc2)nc2n1CCN2C1=NCCN1)c1ccc(-c2ccccc2)cc1,67.4% (inactive)
16,C=C(C)[C@@H]1CC[C@]2(C(=O)OC)CC[C@]3(C)[C@H](CC[C@@H]4[C@@]5(C)CC/C(=N\OCCC(=NCCC#N)NOCCC#N)C(C)(C)[C@@H]5CC[C@]43C)[C@@H]12,1.86% [100 µM] (active)
17,CCOc1cccc2c(NC(C)CCCN(CC)CC)c(C)cnc12 (stereo not given),96.6% (inactive)
18,C=CCCC1(C)NC(=O)NC1=O (stereo not given),94.4% (inactive)
19,CC(C)CCNCC(C)(C)O,97.9% (inactive)
20,CCOC(=O)n1cc(C2=C(c3ccc(OC)c(OC)c3)COC2=O)c2ccccc21,18.1% (inactive)
